From PubChem BioAssay
Only some compounds are listed: those with a hit (about 15% of all), similar ones and a draw of the others.
DT40 TDP1 no CPT: qHTS for Inhibitors of human tyrosyl-DNA phosphodiesterase 1 (TDP1): qHTS in cells in absence of CPT | actives 15% (n = 420,000) | DT40 Tdp1-/- hTDP1 cells, no CPT, ATP luminescence, 48 h | Potency, µM (top dose mostly 46.2 µM), for inactives: at the top dose activity change, negative = growth inhibition, most hits filed as inhibitors; note: nearly all actives have a fitted effect of over 55% in size
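Seeded 400 DT40-hTDP1 cells/well (vehicle DMSO, no 20 nM CPT); pinned compounds; ≥48 hr at 37 °C; CellTiter-Glo luminescence as viability measure.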
DT40 TDP1 CPT: DT40-hTDP1 cell growth loss with CPT | chicken DT40 Tdp1-/-;hTDP1 cells + 20 nM CPT, ATP luminescence, 48 h | Potency, µM (titrated, usually from 46.2 µM), for the others: at the top dose activity change, negative = growth inhibition, hits mostly inhibitors | actives 12% (n = 420,000); note: nearly all actives have a fitted effect of over 55% in size
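Cell growth measured by CellTiter-Glo luminescence after a minimum 48 h, 37 C compound exposure with 20 nM CPT in Tdp1-knockout DT40 cells stably expressing hTDP1, seeded 400/well; qHTS titration format.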
ELG1 DNA repair: blocks ELG1-dependent DNA repair in HEK293T cells | HEK293T ELG1-luciferase reporter, luminescence, 16 h; DNA damage induced by 5-fluorouridine | Potency, µM (titrated, usually from 46.1 µM), for inactives: at the top dose activity change, negative = inhibition, actives largely listed as inhibitors | actives 2.3% (n = 330,000) | AID 504467; note: nearly all actives have a fitted effect of over 55% in size
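Step one: seed 2,000 cells per well. Step two: pin-transfer compound or DMSO alongside 5-fluorouridine. Step three: incubate 16 hr, 37 °C, 5% CO2. Step four: add ONE-Glo, wait 30 min, read luminescence.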
ALOX12 inh: inhibitors of human 12S-lipoxygenase ALOX12. actives 1.1% (n = 580,000). Potency, µM (doses to about 108 µM), inactives show at the top dose activity change, negative = inhibition, usual class: inhibitors. purified 12hLO, xylenol orange hydroperoxide absorbance. P18054
Target sequence (P18054 whole entry, looked up): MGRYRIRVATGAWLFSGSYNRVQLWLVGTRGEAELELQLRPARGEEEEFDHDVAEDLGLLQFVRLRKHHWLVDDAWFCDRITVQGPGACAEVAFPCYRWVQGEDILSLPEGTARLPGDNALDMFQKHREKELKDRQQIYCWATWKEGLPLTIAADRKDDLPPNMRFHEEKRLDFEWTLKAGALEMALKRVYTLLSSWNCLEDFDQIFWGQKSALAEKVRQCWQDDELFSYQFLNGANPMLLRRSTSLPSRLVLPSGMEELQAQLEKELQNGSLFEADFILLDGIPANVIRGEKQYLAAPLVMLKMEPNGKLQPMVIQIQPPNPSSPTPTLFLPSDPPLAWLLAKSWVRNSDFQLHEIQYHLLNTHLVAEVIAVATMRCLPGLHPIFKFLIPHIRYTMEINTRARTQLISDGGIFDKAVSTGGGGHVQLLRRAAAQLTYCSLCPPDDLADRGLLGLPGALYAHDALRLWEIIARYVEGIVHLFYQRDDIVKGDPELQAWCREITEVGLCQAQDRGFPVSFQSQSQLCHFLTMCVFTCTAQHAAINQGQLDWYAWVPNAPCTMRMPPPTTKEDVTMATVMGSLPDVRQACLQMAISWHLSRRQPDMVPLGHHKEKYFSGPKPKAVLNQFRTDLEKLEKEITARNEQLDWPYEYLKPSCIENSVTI
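Purified human 12hLO at 150 nM in 25 mM Hepes, 0.01% Triton X-100, pH 7.0, preincubated 15 min at room temperature with compound. Reaction started with 40 uM arachidonic acid, 30 min at room temperature. Hydroperoxide measured by Fe-xylenol orange, 573/405 nm absorbance ratio.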
VP16 counter: Gal4-VP16 reporter inhibition counter-screen; actives 3.5% (n = 310,000); Potency, µM (doses to about 53.6 µM), for inactives: at the top dose activity, negative = inhibition, most hits filed as inhibitors; Drosophila S2 Gal4-VP16 UAS-luciferase, luminescence, 20 h;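 note: Gal4-VP16 expression switched on by copper sulfate through the metallothionein promoter; nearly all actives have a fitted effect of over 50% in size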
RORg inh: ROR gamma (mouse) transcription inhibition; P51450; Drosophila S2 Gal4-RORgamma UAS-luciferase reporter, 20 h; Potency, µM (series often up to 53.6 µM), inactives show at the top dose activity change, negative = inhibition, usual class: inhibitors; actives 5.4% (n = 310,000); AID 2551; note: nearly all actives have a fitted effect of over 60% in size
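Read-out: Photinus luciferase luminescence; inhibitors lower reporter signal. Insect Schneider cells with Gal4-ROR gamma fusion under metallothionein promoter, UAS reporter; 700 uM final copper sulfate induction, 20 hr, ambient temperature.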
Starred values were filed as active, the others as inactive; ? = inconclusive; . = no result given. Calls come from the whole dose curve; as a rule, active = well fitted curve in the direction sought with a large enough effect; inconclusive = small, poorly fitted or top-dose-only effect, or another doubt; inactive = no such curve, though single readings can be large; an effect the other way counts as inactive or inconclusive. % is set by controls: 0 for no effect and ±100 for the full control effect; potency is the fitted concentration of half-maximal effect.

SMILES	DT40 TDP1 no CPT	DT40 TDP1 CPT	ELG1 DNA repair	ALOX12 inh	VP16 counter	RORg inh
COc1ccc(-c2nc(CSCC(=O)Nc3ccc(C#N)cc3)co2)cc1	.	.	.	-30.1%	.	.
O=C1Nc2ccccc2C1Cc1ccccc1 (centres undefined)	-9.7%	?	?	260.7%	-0.4%	31.4%
C/C(=N\NC(=O)c1ccccc1NC(=O)c1ccc(Cl)cc1)c1ccncc1	1.16µM*	0.92µM*	?	7.5%	0.891µM*	0.562µM*
COc1cc(CNc2ccc3[nH]c(=O)[nH]c3c2)cc(Br)c1OCc1ccc(F)cc1	14.6µM*	7.31µM*	7.8%	0.0%	?	?
COCCCNc1cc(C)nc2ccccc12	8.8%	-3.9%	-17.5%	-26.8%	3.2%	-13.7%
O=C(NCc1nnc2c(-c3nc(C4CC4)no3)cccn12)c1ccc(F)cc1Cl	.	.	.	70.6%	.	.
Cc1cc(NC(=S)NC(=O)c2ccco2)c2ccccc2n1	?	?	?	?	1.4%	11.2µM*
Cc1ccc(NC2=C/C(=N/S(=O)(=O)c3cccs3)c3ccccc3C2=O)cc1	3.26µM*	1.84µM*	?	-16.9%	6.31µM*	10µM*
Cn1c(=O)c2c(nc(NCC(O)c3ccccc3)n2Cc2ccc(Cl)cc2Cl)n(C)c1=O (centres undefined)	.	.	.	-5.0%	.	.
CCOC(=O)C1=C(C)Nc2sc(C(=O)c3ccc(F)cc3)c(N)c2C1c1ccc(C(=O)OC)cc1 (centres undefined)	11.6µM*	18.4µM*	5.17µM*	-20.2%	3.3%	22.2%
Cn1c(Oc2ccc(-c3ccc(Br)cc3)cc2)c(C#N)c(=O)n(C)c1=O	.	.	.	12.6µM*	.	.
CCc1nn2c(=O)cc(COC(=O)c3ccc(NC(=O)C4CCCCC4)cc3)nc2s1	18.4µM*	?	.	-23.8%	.	.
FC(F)(F)c1cccc(N2CCN(c3ccc4nnc(-c5ccccc5)n4n3)CC2)c1	?	16.4µM*	?	?	-1.8%	-27.8%
Cn1c(-c2ccccc2)cnc1NC(=O)NCCc1ccccc1	.	.	.	1.6%	.	.
Cc1ccccc1N1C(=O)c2ccccc2N2C(=O)c3ccccc3C12 (centres undefined)	16.4µM*	8.2µM*	?	0.0%	-0.5%	-0.2%
Cc1nc2ccccc2n1CC(O)COc1ccc(C(=O)O)cc1 (centres undefined)	8.9%	-18.2%	.	-22.2%	.	.
COc1cccc(-c2cc(C(=O)NCCCN3CCOCC3)c3ccccc3n2)c1	.	.	.	-19.6%	.	.
COc1ccccc1CNC(=O)c1c(O)nc2c(C)cccn2c1=O	?	-13.3%	.	-16.5%	.	.
CC(=O)c1c(C)[nH]c(C(=O)NCc2ccccc2Cl)c1C	?	?	3.3%	-12.5%	15.4%	33.0%
O=C(CP(=O)(c1ccccc1)c1ccccc1)N/N=C/c1cc(Br)cc(Br)c1O	14.6µM*	14.6µM*	-5.2%	-1.9%	2.51µM*	1.12µM*
CCOc1ccccc1CN1CCNC(=O)C1CC(=O)NCc1ccccn1 (centres undefined)	15.3%	-25.3%	20.0%	3.8%	?	11.2µM*
CC1(C)Cc2c(sc3nn[nH]c(=O)c23)CO1	5.6%	-4.4%	6.7%	?	15.1%	7.7%
CCOC(=O)c1ccc(NC(=O)CSc2ncnc3c(-c4ccccc4)c[nH]c23)cc1	.	.	.	-5.6%	.	.
O=c1[nH]c(S)nc2sc3c(c12)CCCC3	7.3%	-11.1%	6.1%	.	-19.7%	12.6µM*
CCOc1ccccc1NC(=O)c1c(NC(=O)CCC(=O)O)sc2c1CCCCC2	-16.3%	-25.3%	-1.0%	?	?	10µM*
SMILES	DT40 TDP1 no CPT	DT40 TDP1 CPT	ELG1 DNA repair	ALOX12 inh	VP16 counter	RORg inh
CCOC(=O)CCNC(=O)N1CCc2c(nc3cc(-c4ccccc4)[nH]n3c2=O)C1	.	.	.	22.0%	.	.
COc1ccc(N2C(=O)C3C(C2=O)C3(c2ccccc2)c2ccccc2)cc1 (centres undefined)	?	?	-27.9%	?	-7.4%	-2.5%
O=C(Nc1ccc(Nc2ccccc2)cc1)c1ccccc1	20.6µM*	?	.	?	.	.
CCn1cc(S(=O)(=O)N2C[C@H]3CN(CCO)C[C@@]3(C(=O)O)C2)cn1	.	.	.	14.3%	.	.
COc1ccc(N2CCN(C(=S)Nc3ccc(C)cc3)CC2)cc1	-35.5%	-20.9%	-7.9%	0.0%	-2.2%	10µM*
CCc1c(C)sc2nc(C(C)C)nc(SCC(=O)N3CCc4ccccc4C3)c12	20.6µM*	?	0.0%	-4.2%	3.2%	?
O=C(Cc1cccnc1)N1CCc2c(nc3cc(-c4ccccc4)[nH]n3c2=O)C1	.	.	.	42.6%	.	.
Cc1cccnc1NC(=O)c1c(O)c2cccc3c2n(c1=O)CCC3	?	?	11.7%	0.0%	-14.7%	?
CCCCc1ccc(NC(=O)COc2ccc(C(=O)Nc3ccccc3OCC)cc2)cc1	?	?	25.9%	-21.6%	10µM*	?
CCCN(C)c1nccnc1OC1CCN(C(=O)c2ccoc2)C1 (centres undefined)	.	.	.	44.6%	.	.
COc1ccc(C(=O)CCN2CCN(c3ccc(OC)cc3)CC2)cc1	2.06µM*	2.06µM*	9.9%	11.8%	?	?
Cc1ccc(NC(=S)N/N=C/c2c(C)[nH]c3ccccc23)cc1	29.1µM*	?	2.8%	31.6µM*	3.98µM*	2µM*
COc1ccc(-n2c(C)c(C(C)=O)c3cc(OC(=O)c4ccc(C)cc4)ccc32)cc1	23.1µM*	?	.	-16.2%	.	.
CC(Sc1nc(CN2CCOCC2)nc2ccccc12)C(=O)Nc1ccccc1F (centres undefined)	.	.	.	-29.5%	.	.
CCCCN1C(C(C)=O)=C(OC(=O)c2ccc(C)cc2)c2ccccc2S1(=O)=O	.	.	.	-29.0%	.	.
Cc1ccc(S(=O)(=O)N2CCC(=O)N(C(COCc3ccc(Cl)cc3)Cc3ccccc3)CC2)cc1 (centres undefined)	16.4µM*	?	-14.1%	-8.1%	11.0%	-3.6%
COc1ccc(-c2cc(N3CCC(NC(=O)c4cccc(F)c4)CC3)n[nH]2)cc1	.	.	.	26.1%	.	.
CC(C)CNc1nc(C(=O)Nc2ccccc2O)cs1	.	.	.	-24.3%	.	.
Cc1cccc(-n2ccnc2SCC(=O)Nc2ccc(F)cc2F)c1C	20.6µM*	16.4µM*	.	-7.1%	.	.
